# CendR NRP1 mod: alters CendR peptide binding to human NRP-1 | AID 602438 | FAM-RPARPAR peptide binding to NRP-1, fluorescence polarization | O14786 | inhibition, % at 25 µM | 360,000 compounds, 0.85% hits;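 active = inhibition or corrected inhibition above about 18%, plus a signal ratio from 0.5 to 1.5, limit read from the data, passing the limit was not always enough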
# Target sequence (O14786 whole entry, looked up): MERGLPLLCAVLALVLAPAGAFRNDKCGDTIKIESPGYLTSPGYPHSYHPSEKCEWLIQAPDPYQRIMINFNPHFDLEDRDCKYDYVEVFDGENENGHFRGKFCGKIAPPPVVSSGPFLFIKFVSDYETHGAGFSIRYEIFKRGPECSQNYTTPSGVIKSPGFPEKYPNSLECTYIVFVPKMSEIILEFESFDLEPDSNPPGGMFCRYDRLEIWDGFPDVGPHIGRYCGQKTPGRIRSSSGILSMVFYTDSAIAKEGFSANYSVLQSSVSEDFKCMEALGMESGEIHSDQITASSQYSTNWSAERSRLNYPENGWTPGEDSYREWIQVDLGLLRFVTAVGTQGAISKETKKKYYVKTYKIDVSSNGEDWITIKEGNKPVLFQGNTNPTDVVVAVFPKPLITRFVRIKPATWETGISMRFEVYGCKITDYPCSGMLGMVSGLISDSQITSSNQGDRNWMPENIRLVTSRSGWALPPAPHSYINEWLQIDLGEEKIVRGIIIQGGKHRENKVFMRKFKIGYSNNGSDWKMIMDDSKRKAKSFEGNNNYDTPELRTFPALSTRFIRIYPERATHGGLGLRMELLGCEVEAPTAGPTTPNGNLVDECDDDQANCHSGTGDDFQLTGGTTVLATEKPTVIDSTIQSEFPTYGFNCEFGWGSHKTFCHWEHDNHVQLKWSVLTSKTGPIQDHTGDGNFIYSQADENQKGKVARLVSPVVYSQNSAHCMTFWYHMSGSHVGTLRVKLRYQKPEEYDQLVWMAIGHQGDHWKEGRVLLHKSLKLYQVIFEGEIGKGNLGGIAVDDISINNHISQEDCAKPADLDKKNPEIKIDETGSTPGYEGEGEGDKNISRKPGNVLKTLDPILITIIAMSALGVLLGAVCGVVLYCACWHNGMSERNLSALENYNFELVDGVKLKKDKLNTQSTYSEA
# NadD block: blocks S. aureus nicotinate mononucleotide adenylyltransferase; purified NadD enzyme, colorimetric absorbance read-out; inhibition, % at 20 µM; 360,000 compounds, 0.78% hits; in the data active = inhibition above about 26%
# Myeloid diff 2: compounds promoting myeloid differentiation; ER-HoxA9 myeloid progenitors, lysozyme-GFP differentiation, flow cytometry; calls only at 10 µM; 360,000 compounds, 1% hits;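 active = normalized GFP-positive differentiation at or above the plate's own cutoff, the solvent-only control mean plus 3 SD; inconclusive = no clear call, values can overlap the other calls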;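 note: cells exposed to compound for four days before flow analysis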
# FAS-TE inh: FAS thioesterase (human) inhibition; AID 602261; 360,000 compounds, 0.67% hits; inhibition, % at 15 µM; recombinant FAS-TE, OMFH fluorogenic substrate, fluorescence endpoint;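 active = compounds whose normalised, plate-corrected inhibition of enzyme fluorescence in the single-dose primary screen is 50% or more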;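 note: 0% = DMSO with enzyme and 100% = substrate without enzyme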
# CRFR2-BP antag: antagonists of CRF-binding protein/CRF-R2 receptor complex; HEK293 CRF-R2/CRF-BP, CRF-induced calcium fluorescence; inhibition, % at 11.8 µM; 350,000 compounds, 0.59% hits; AID 588475;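 active = inhibition of the ligand-induced calcium signal above about 50% at the single tested concentration, limit read from the data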
# FAS-TE conf: FAS thioesterase (human) inhibition, confirmation; shares compounds with FAS-TE inh; recombinant FAS-TE, OMFH fluorogenic substrate, fluorescence; inhibition, % at 15 µM; 2,300 compounds, 45% hits; AID 624325;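 active = compounds inhibiting the enzyme by at least 50% at 15 µM in any one of the replicates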;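 note: 0% = enzyme with DMSO only and 100% = wells lacking enzyme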
# The depositor's hits bear a star; i = inactive; ? = inconclusive; . = no result given. Most compounds without a hit are left out; they make up all but 3.6% or so of the library.
SMILES,CendR NRP1 mod,NadD block,Myeloid diff 2,FAS-TE inh,CRFR2-BP antag,FAS-TE conf
Cc1ccc(C2=NOC(C)(c3nnc(Cc4ccccc4)o3)C2)cc1 (stereo not given),2,-1,i,-4,-3,.
CC1C(=O)CC(c2ccc([N+](=O)[O-])cc2)NC1c1ccc([N+](=O)[O-])cc1 (stereo not given),1,3,i,52*,-1,-1
COc1cc(OC)c2ccc(=O)oc2c1C(CC(=O)N1CCN(c2ccccc2)CC1)c1ccc2c(c1)OCO2 (stereo not given),12,20,i,51*,11,25
CCOc1ccc(-c2ccc(NS(=O)(=O)c3cc([N+](=O)[O-])c(C)c([N+](=O)[O-])c3)cc2)nn1,2,12,i,84*,10,83*
COCCCN1C(=O)C(CC(=O)NCCCN(C)C)CC(C(=O)N(C(C)C)C(C)C)=C1C (stereo not given),4,-12,i,-4,.,.
Cc1cc(Br)cn2c(Cc3ccsc3)c(-c3ccc(Cl)cc3)nc12,6,3,i,17,.,.
O=C(CN(C(=O)c1ccccc1Cl)C1CCCCC1)Nc1ccc(Cl)c([N+](=O)[O-])c1,3,20,i,62*,-26,14
O=C(NNc1ccc([N+](=O)[O-])cc1)C12CC3CC(CC(C3)C1)C2,0,-3,i,52*,-40,45
O=C(O)C(CCc1ccccc1)N1CCOCC1 (stereo not given),-5,-6,i,-5,-21,.
CN(C(=O)COC(=O)c1cc([N+](=O)[O-])ccc1N1CCOCC1)C1CCCCC1,10,-1,i,89*,2,93*
Cc1cc(NC(=O)COc2ccc3ccccc3c2Br)no1,-8,-1,i,-3,-22,.
COc1ccc([N+](=O)[O-])cc1C(=O)NCCOc1ccc(Cl)cc1,6,-7,i,63*,30,68*
CC1(C)CN(C2CCCCC2)C(=O)[C@H]1CC(=O)Nc1ccccc1,-6,-9,i,-6,9,.
C[C@@H]1C(c2ccc(F)cc2)=NN(c2ccccc2)[C@H]1C(=O)N1CCOC1=O,-7,-3,i,12,8,.
CC(C)CC(=O)Nc1nc(-c2ccc(S(=O)(=O)N3CCOCC3)cc2)cs1,9,-2,i,52*,3,20
CCN1C(=O)[C@H]2[C@@H](c3ccc(-c4ccc(Cl)c(Cl)c4)cc3)N[C@@](Cc3ccccc3)(C(=O)OC)[C@H]2C1=O,5,15,i,89*,-10,13
CC(C)N1CCc2c(sc(NC(=O)c3ccc([N+](=O)[O-])o3)c2C(N)=O)C1,4,2,?,60*,.,71*
O=c1[nH]c(C2CCCN(S(=O)(=O)c3ccccc3)C2)nc2c1nnn2Cc1ccc2c(c1)OCCO2 (stereo not given),1,28,i,22,12,.
O=C(O)c1ccccc1NS(=O)(=O)c1ccc(NN=Cc2ccc(F)cc2)c([N+](=O)[O-])c1,-16,12,i,57*,25,71*
CCC1Cc2[nH][nH]c(=O)c2C(CC)O1 (stereo not given),-1,5,i,-9,.,.
COc1ccc(C(=O)OCC(=O)Nc2ccccc2)cc1[N+](=O)[O-],0,-5,i,62*,-80,46*
C/C(=N\NC(=O)c1nnn(-c2nonc2N)c1CSc1ccc(C)cc1)c1cccnc1,-8,2,i,-1,-17,.
COC(=O)c1sc2ccccc2c1NC(=O)c1ccc(S(=O)(=O)N2CCCCC2)cc1,1,2,i,62*,-14,32
O=C1c2c(-c3ccc(Br)cc3)noc2CCN1Cc1cn(-c2ccc(Cl)cc2)nn1,-1,.,i,.,.,.
O=C(c1ccncc1)N(c1ccc2oc3c(c2c1)CCCC3)S(=O)(=O)c1ccc(F)cc1,-3,25,i,65*,23,43
SMILES,CendR NRP1 mod,NadD block,Myeloid diff 2,FAS-TE inh,CRFR2-BP antag,FAS-TE conf
CC(=O)N(C1=C(Cl)C(=O)c2ccccc2C1=O)C1CCCCC1,23,14,i,80*,4,71*
O=C(NCC(c1ccco1)N1CCc2ccccc2C1)c1ccc([N+](=O)[O-])cc1 (stereo not given),-2,4,i,60*,8,11
O=c1[nH][nH]c2c1[C@H](c1ccc(Cl)cc1)O[C@H](C1CCCCC1)C2,-8,1,i,-72,.,.
Cc1nn(CCCC(=O)NC(C)c2ccccc2)c(=O)c2nn(-c3ccccc3)c(C)c12 (stereo not given),0,1,i,-8,-3,.
COCCOc1ccc(C(F)(F)F)cc1NC(=O)COC(=O)c1cc([N+](=O)[O-])ccc1N1CCOCC1,2,-11,i,72*,-2,30*
C=CCN1C(=O)/C(=C/c2ccc(OC(C)=O)c(OCC)c2[N+](=O)[O-])SC1=S,-98,3,i,75*,59*,46*
O=C1OCCN1C(=O)[C@H]1[C@H](c2ccc(F)cc2)C(c2cccc(Cl)c2)=NN1c1ccc(Br)cc1,-9,20,i,73*,4,21
O=C(CN(Cc1ccccc1)S(=O)(=O)c1ccc(F)cc1)NCCC1=CCCCC1,0,-7,i,21,-5,.
CCCCNC(=O)c1nc(-c2ccncc2)oc1-c1ccccc1,4,-1,i,2,.,.
CN(C)c1ccc(P(=O)(Nc2cccc(C(F)(F)F)c2)N2CCOCC2)c(NC(=O)c2cccs2)c1 (stereo not given),-5,11,i,53*,6,23
Cc1noc(C)c1NC(=O)Nc1cccc2c1O[C@H](CN(C)C(=O)NC1CCCCC1)[C@@H](C)CN([C@H](C)CO)C2=O,25*,-2,i,77*,4,84*
O=c1[nH]c2cc([N+](=O)[O-])c([N+](=O)[O-])cc2[nH]c1=O,4,4,i,66*,8,73*
O=C(Nc1ccc2c(c1)ncn2-c1ccccc1)c1ccco1,8,-3,i,-2,-3,.
COc1ccc(C(=O)N/N=C(/C)c2cccc(NC(=O)c3ccncc3)c2)cc1OC,-4,-6,i,-4,4,.
Cc1nc(N2CCOCC2)c2c3c(sc2n1)CCC3,13,-6,i,0,4,.
O=C1CC(c2cccc([N+](=O)[O-])c2)c2cc3c(cc2N1)CCC3 (stereo not given),6,-4,i,51*,-29,33*
Cc1nc(N2CCN(c3ccccn3)CC2)c2c(C)c(C(=O)Nc3c(C)cc(Br)cc3C)sc2n1,-1,30,i,73*,-23,15
COc1ccc(NC2CCCN(C(=O)CCN3Cc4ccccc4C3=O)C2)cc1 (stereo not given),7,2,i,-2,7,.
O=C(NNc1c(Cl)cc(Cl)cc1Cl)c1cccc([N+](=O)[O-])c1,10,-8,i,55*,-17,58*
O=C(Nc1cccc(-c2nnc(-c3ccco3)o2)c1)c1ccccc1,-6,-6,i,7,-86,.

# Source: PubChem
